Measured values as given in PubChem BioAssay AID588852 (The Scripps Research Institute Molecular Screening Center, 2011).
The campaign covered roughly 360,000 compounds. About 4,600 (1.3%) were called active. The sample holds actives, similar compounds and a random draw of the others, so the mix is not that of the screen. A number with no mark means an inactive call.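 How the source made its calls: active means percent inhibition above its own plate's cutoff, namely the mean of that plate's compound wells plus 3 SD; inactive means the rest.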

These molecules were tested against Muscarinic acetylcholine receptor M1 (Homo sapiens) (UniProt P11229) (assay: CHRM1 blockers of acetylcholine calcium response – CHO-K1 cells, Fluo-8 calcium fluorescence, 1536-well, primary screen (AID 588852;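 further: peak over basal fluorescence ratio during 140 s after agonist addition; 0% = ACh EC80 plus DMSO and 100% = DMSO alone without agonist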)). Conditions: CHO-K1 hM1, Fluo-8 calcium fluorescence, ACh EC80 antagonist; at 3 µM; stronger effect = higher value.
Sequence of Muscarinic acetylcholine receptor M1 (Homo sapiens) (P11229 whole entry, looked up): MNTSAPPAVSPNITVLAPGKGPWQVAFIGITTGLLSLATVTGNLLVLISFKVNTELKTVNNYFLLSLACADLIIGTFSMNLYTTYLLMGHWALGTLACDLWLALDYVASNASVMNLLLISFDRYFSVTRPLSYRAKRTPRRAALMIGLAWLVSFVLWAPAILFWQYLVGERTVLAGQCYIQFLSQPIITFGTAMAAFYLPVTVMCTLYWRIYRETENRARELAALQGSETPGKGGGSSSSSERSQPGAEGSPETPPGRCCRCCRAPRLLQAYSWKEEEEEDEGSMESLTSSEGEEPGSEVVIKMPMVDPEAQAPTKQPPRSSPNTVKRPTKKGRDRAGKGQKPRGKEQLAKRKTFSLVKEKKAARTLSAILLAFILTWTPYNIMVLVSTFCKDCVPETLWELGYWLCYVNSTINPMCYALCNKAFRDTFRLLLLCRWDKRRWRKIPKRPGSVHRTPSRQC

**Q.** How did the inhibition turn out when `CCCCNc1c(-c2ccc(OC)c(Sc3ccc(OC)cc3)c2)nc2ccc(Cl)cn12` was run?
**A.** Its inhibition is 19.9%.

**Q.** How did the inhibition turn out when `CCNC(=S)NNC(=O)C1CCN(Cc2ccccc2)CC1` was run?
**A.** The inhibition was -7.27%.

**Q.** `O=C(c1ccc(OC2CCN(C/C=C/c3ccc(F)cc3)CC2)cc1)N1CCCCC1` was tested. Which inhibition did it give?
**A.** Its inhibition is 29.3%.

**Q.** With `CCN1CCN(CCNC(=O)c2ccc3c(c2)NC(=O)/C(=C\c2cccc(Cl)c2)S3)CC1` as the molecule, how does the inhibition read?
**A.** Its inhibition is 3.02%.

**Q.** How did the inhibition turn out when `CN1C=CC=C/C1=C1\SC(=S)N(Cc2ccccc2)C1=O` was run?
**A.** The inhibition was 19.7%.

**Q.** How did the inhibition turn out when `CCOC(=O)C1(CCOC)CCN(Cc2ccc(C(=O)OC)cc2)CC1` was run?
**A.** Its inhibition is -9.07%.

**Q.** How did the inhibition turn out when `CCOC1=C2CN(S(=O)(=O)c3ccc(C)cc3)[C@H](c3cccs3)C[C@H]2[C@H]2C(=O)N(c3ccccc3)C(=O)[C@H]2C1` was run?
**A.** The inhibition was 1.5%.

**Q.** `CCc1ccc(NC(=O)C(=O)N/N=C(\C)CC(=O)NCCOC)cc1` was tested. Which inhibition did it give?
**A.** The inhibition was -7.5%.

**Q.** Which inhibition does the source give for `CCN(CCCCOC(=O)c1ccc(OC)c(OC)c1)C(C)Cc1ccc(OC)cc1` (stereo not drawn) here?
**A.** Its inhibition is 91.6% (active).

**Q.** With `CCN(Cc1ccncc1)C(=O)c1cccc(S(=O)(=O)N2CCOCC2)c1` as the molecule, how does the inhibition read?
**A.** Its inhibition is -4%.

**Q.** Which inhibition does the source give for `CC(C)CCNC(=O)c1[nH]c(C(F)(F)F)nc1-c1ccccc1` here?
**A.** The inhibition was -26.6%.

**Q.** For `CCc1ccccc1NC(=O)NCCN1CCCCC1`, which inhibition is on record?
**A.** Its inhibition is -20.3%.

**Q.** Which inhibition does the source give for `NC(c1csc(NC(=O)Nc2ccccc2Oc2ccccc2)n1)c1ccccc1Cl` (stereo not drawn) here?
**A.** The inhibition was -3.63%.

**Q.** How did the inhibition turn out when `Cc1ccc(S(=O)(=O)N2CCOCC2)cc1C(=O)OC1CCCCC1=O` (stereo not drawn) was run?
**A.** The inhibition was 0.72%.

**Q.** Which inhibition does the source give for `CN(C)CCCCCN(C)Cc1cc2ccccc2o1` here?
**A.** Its inhibition is -3.73%.

**Q.** `COc1cccc(CNC(C)C(=O)Nc2ccc(S(=O)(=O)N3CCCC3)cc2)c1` (stereo not drawn) was tested. Which inhibition did it give?
**A.** Its inhibition is 39.5% (active).

**Q.** How did the inhibition turn out when `COc1ccc(C(C)(O)c2nc(-c3cc(F)cc(F)c3)cs2)cc1` (stereo not drawn) was run?
**A.** Its inhibition is -4.19%.

**Q.** Which inhibition does the source give for `CCCCCC(O)(CCN1CCCCC1)c1ccccc1` (stereo not drawn) here?
**A.** The inhibition was 99.8% (active).

**Q.** How did the inhibition turn out when `O=C(CSc1nc2ccccc2c(=O)n1CCCO)N1CCc2ccccc21` was run?
**A.** The inhibition was -9.53%.

**Q.** `Cc1ccc(C)c(S(=O)(=O)N2CCN(CC(=O)Nc3ccc([N+](=O)[O-])cc3)CC2)c1` was tested. Which inhibition did it give?
**A.** Its inhibition is 9.07%.

**Q.** Which inhibition does the source give for `CN(Cc1ccccc1)CC(O)COc1ccc(CNCc2cc3ccccc3s2)cc1` (stereo not drawn) here?
**A.** The inhibition was 15.1%.

**Q.** With `O=C(Nc1ccc(S(=O)(=O)Nc2nccs2)cc1)c1cc(-c2ccncc2)nc2ccccc12` as the molecule, how does the inhibition read?
**A.** The inhibition was -10.5%.

**Q.** Which inhibition does the source give for `O=C(C=CC(=O)Nc1ccc(F)cc1F)Nc1ccc(F)cc1F` here?
**A.** Its inhibition is -4.83%.

**Q.** `COc1ccccc1C(CNC(=O)c1cccc(NS(=O)(=O)c2ccc(Br)cc2)c1)N(C)C` (stereo not drawn) was tested. Which inhibition did it give?
**A.** Its inhibition is 99.2% (active).

**Q.** `CCOC(=O)c1ccc(N2C(=O)CC(N3CCC(C(=O)OCC)CC3)C2=O)cc1` (stereo not drawn) was tested. Which inhibition did it give?
**A.** Its inhibition is 2.05%.

**Q.** Which inhibition does the source give for `CN(CC#CCC(c1ccccc1)c1ccccc1)C(C)(C)C` here?
**A.** Its inhibition is 94.5% (active).

**Q.** How did the inhibition turn out when `COc1ccc2cc(C(=O)NCC3CCCO3)[nH]c2c1` (stereo not drawn) was run?
**A.** The inhibition was -11.4%.

**Q.** `COc1cc(CN2CCCC(C(=O)c3ccc(SC)cc3)C2)cc(Cl)c1O` (stereo not drawn) was tested. Which inhibition did it give?
**A.** Its inhibition is -1.81%.

**Q.** With `COc1ccc(CC(=O)Nc2nc(-c3ccc(F)c(F)c3)cs2)cc1OC` as the molecule, how does the inhibition read?
**A.** Its inhibition is 37.2% (active).

**Q.** With `CCCCOc1ccc(C(C)(O)CCN2CCOCC2)cc1` (stereo not drawn) as the molecule, how does the inhibition read?
**A.** The inhibition was -7.98%.

**Q.** `COc1cc(OC)cc(C(=O)NC(=S)N2CCN(c3ccc(C(F)(F)F)cc3[N+](=O)[O-])CC2)c1` was tested. Which inhibition did it give?
**A.** The inhibition was -3.37%.

**Q.** With `O=C(N/N=C/c1ccc(OCC2COCCO2)cc1)c1ccc(Br)cc1` (stereo not drawn) as the molecule, how does the inhibition read?
**A.** Its inhibition is -0.51%.

**Q.** How did the inhibition turn out when `CCc1ccc(NC(=O)CN2C(=O)COc3ccc(S(=O)(=O)N4CCCC4)cc32)cc1` was run?
**A.** Its inhibition is -15.9%.

**Q.** Which inhibition does the source give for `CCc1ccc(N2CC(C(=O)NC3=NCCS3)CC2=O)cc1` (stereo not drawn) here?
**A.** The inhibition was -11.6%.

**Q.** Which inhibition does the source give for `CCOC(=O)N1CCN(C(=O)c2nn(-c3ccc(C)cc3)c(=O)c3c2c2ccccc2n3C)CC1` here?
**A.** Its inhibition is 3.41%.

**Q.** With `Cc1ccc(S(=O)(=O)NCCC(=O)NC2CCN(Cc3ccccc3)CC2)cc1` as the molecule, how does the inhibition read?
**A.** Its inhibition is -6.1%.

**Q.** For `CCN(CC)CCn1c2c(c(SCC(=O)Nc3nc4ccccc4s3)nc1=O)CCCC2`, which inhibition is on record?
**A.** The inhibition was 42.1% (active).

**Q.** With `CC12C(=O)N(n3cnnc3)C(=O)C1C1C=CC2C1` (stereo not drawn) as the molecule, how does the inhibition read?
**A.** Its inhibition is 2.29%.
